In all, about 33,000 sequences were measured (“e-score”: median about -0.053, highest 2% from about 0.38 on). The sample holds the highest values, similar sequences and a random draw of the others, so the mix is not that of the screen.

In PMC10668032, “Altered binding affinity of SIX1-Q177R correlates with enhanced WNT5A and WNT pathway effector expression in Wilms tumor” one finds binding signal data, which are given here for 87 sequences.

The target of the assay is T1, SIX1 homeodomain (reference allele) (human, UniProt Q15475 108-198).
T1 sequence: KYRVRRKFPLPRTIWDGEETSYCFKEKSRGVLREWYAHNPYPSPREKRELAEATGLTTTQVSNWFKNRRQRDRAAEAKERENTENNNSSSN
Briefly: universal protein binding microarray; Universal all-10-mer PBM (8x60K, AMADID 030236), 300 nM GST-tagged protein, Alexa Fluor 488 anti-GST; buffer, salt, pH and temperature not stated (as in Berger); high values mean tight binding. Conditions: protein: ivt; tags: N-terminal GST; dsDNA, one strand shown. Put shortly: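 Binding of GST-tagged homeodomains is given as 8-mer E-scores from the Universal PBM Analysis Suite. The proteins were produced by in vitro transcription/translation, quantified by anti-GST western blot against a recombinant GST standard curve, and applied in duplicate at 300 nM final concentration to universal 'all 10-mer' protein binding microarrays (8×60K format).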
On to CAGATATG, for which the binding signal was found to be 0.315 ± 0.0384 E-score.
As for ATCTTACC, the binding signal came to 0.296 ± 0.0402 E-score.
As for GGGTTAGA, the binding signal was found to be 0.16 ± 0.0278 E-score.
For AAGTGATA the value was 0.397 ± 0.0754 E-score; for CCCCGATA, 0.347 ± 0.00347 E-score; for ATACTCTA, 0.268 ± 0.0991 E-score.
In the case of AAAGATAT, the binding signal came to 0.351 ± 0.0934 E-score.
For GCAGTATA the value was 0.205 ± 0.0152 E-score; for TATATATA, 0.344 ± 0.0349 E-score; for TGATATAA, 0.297 ± 0.032 E-score.
For the sequence GATCCGAA, the binding signal was 0.357 ± 0.0457 E-score.
For ATCATTGA the value was 0.2801 ± 0.000297 E-score; for CGTGGATA, 0.362 ± 0.0371 E-score; for GTCGGATA, 0.407 ± 0.00687 E-score.
For CGGGGATA the value was 0.413 ± 0.0228 E-score; for GGGGTATA, 0.441 ± 0.0155 E-score; for AAGTATCG, 0.369 ± 0.0877 E-score.
For ACCCAATA the value was 0.158 ± 0.0255 E-score.
Take ATATCTCC: the binding signal is 0.424 ± 0.0218 E-score.
Turning to CGATAATA, the binding signal is 0.328 ± 0.0401 E-score.
For ATGATCAC the value was 0.309 ± 0.0105 E-score; for ATCGTAGG, 0.16 ± 0.0377 E-score; for AGTATTGG, 0.204 ± 0.0532 E-score.
For ATAGCAGG the value was 0.29151 ± 0.000127 E-score; for GATGGGGA, 0.191 ± 0.049 E-score.
CTAGACAC: the binding signal was 0.158 ± 0.012 E-score.
As for GTCAGATA, the binding signal stood at 0.273 ± 0.0192 E-score.
In the case of CAGTGAGA, the binding signal came out at 0.16 ± 0.032 E-score.
Turning to ATAGGGGA, the binding signal was 0.287 ± 0.00909 E-score.
For the sequence CCGATAGC, the binding signal is 0.329 ± 0.00875 E-score.
For GATTGAGA, the binding signal was found to be 0.151 ± 0.0232 E-score.
For CGGGCTCA the value was 0.2 ± 0.0586 E-score; for CCATAGGG, 0.162 ± 0.116 E-score; for ATCCAAGC, 0.169 ± 0.0665 E-score.
For GATAACTA the value was 0.154 ± 0.00881 E-score; for AGTTGATA, 0.406 ± 0.0373 E-score; for CATCCGTA, 0.168 ± 0.00426 E-score.
Take ACACCACG: the binding signal is 0.263 ± 0.0526 E-score.
For AATCCGCA the value was 0.204 ± 0.0414 E-score.
On to GATACGTA, for which the binding signal was determined as 0.4288 ± 0.00319 E-score.
For AGTATCAG, the binding signal was determined as 0.46 ± 0.0186 E-score.
For ATATCAGC the value was 0.404 ± 0.0329 E-score; for GGTATCAC, 0.497 E-score.
Consider ATATTCTC, for which the binding signal is 0.269 ± 0.0439 E-score.
For CCCGTCTA the value was 0.159 ± 0.00699 E-score; for CTAGATGC, 0.153 ± 0.0669 E-score.
For the sequence CTAGTATC, the binding signal amounted to 0.388 ± 0.0365 E-score.
For ATCTCAGG the value was 0.164 ± 0.0156 E-score; for TAATCCTA, 0.215 ± 0.0252 E-score.
For ATCGAAGG the value was 0.179 ± 0.0692 E-score.
For AGGGGTAT the value was 0.451 ± 0.0124 E-score; for CTGGATCA, 0.326 ± 0.0378 E-score; for CGTTAGTA, 0.194 ± 0.00764 E-score.
In the case of GATTATAA, the binding signal is 0.165 ± 0.0198 E-score.
GTCTGGTA: the binding signal was determined as 0.151 ± 0.048 E-score.
For CATATGAG the value was 0.19 ± 0.0156 E-score; for ACCGTATA, 0.278 ± 0.0281 E-score; for GACCATGA, 0.216 ± 0.0376 E-score.
On to CGACTATC, for which the binding signal is 0.246 ± 0.0396 E-score.
As to TACCAGTA, the binding signal came to 0.201 ± 0.0209 E-score.
For ACAGTATC the value was 0.402 ± 0.0345 E-score; for TAACACCA, 0.299 ± 0.0116 E-score.
For GGGATACA, the binding signal was 0.383 ± 0.0303 E-score.
CCCGATCG: the binding signal amounted to 0.323 ± 0.0723 E-score.
For ATCGCCTG the value was 0.206 ± 0.0204 E-score.
For GAAGTATC the value was 0.407 ± 0.0492 E-score; for TAGGATAA, 0.21 ± 0.0705 E-score.
In the case of AGGATACA, the binding signal stood at 0.337 ± 0.0073 E-score.
For GGATCTCA the value was 0.298 ± 0.0172 E-score; for AGGATCCA, 0.346 ± 0.0238 E-score; for GATCCTCA, 0.295 ± 0.0129 E-score.
For ACAAGGTA the value was 0.192 ± 0.0136 E-score; for ATACGATC, 0.388 ± 0.00595 E-score.
Turning to ATCTGATG, the binding signal was 0.156 ± 0.0564 E-score.
For AGGGGTAC, the binding signal was 0.178 ± 0.0933 E-score.
For GGATCTAA the value was 0.285 ± 0.00708 E-score; for CCATATCC, 0.424 E-score; for GATTATAC, 0.34 ± 0.0371 E-score.
For CAGCGATC the value was 0.265 ± 0.0201 E-score; for ATCCTAAA, 0.184 ± 0.0231 E-score; for ACACCTCT, 0.239 ± 0.0609 E-score.
AGGTATAC: the binding signal stood at 0.4 ± 0.0358 E-score.
Turning to ATCCTTCG, the binding signal stood at 0.228 ± 0.0545 E-score.
For ATACTTCC, the binding signal is 0.241 ± 0.0829 E-score.
Consider GTATACAC, for which the binding signal worked out at 0.371 ± 0.00578 E-score.
For ATCAATAA the value was 0.182 ± 0.0114 E-score; for GATCAGCA, 0.235 ± 0.00865 E-score.
